Screens deposited in PubChem by several laboratories.
EP2 mod = EP2 receptor modulators, cAMP readout, primary screen, cell-based, HTRF cAMP, PGE2 stimulation; EP2-expressing cells, cAMP HTRF FRET, PGE2 co-stimulation; induction, % at 25 µM; hit rate 0.83% among 260,000; AID 940, 2007;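 active = compounds whose cAMP rise, as percent of the full-agonist control response, exceeds 60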;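 also: rat C6 glioma line stably carrying human EP2 under a CMV promoter; the protocol text gives 20 µM as final concentration; 100% = response of wells given 1 µM PGE2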
Target sequence (P43116 whole entry, looked up): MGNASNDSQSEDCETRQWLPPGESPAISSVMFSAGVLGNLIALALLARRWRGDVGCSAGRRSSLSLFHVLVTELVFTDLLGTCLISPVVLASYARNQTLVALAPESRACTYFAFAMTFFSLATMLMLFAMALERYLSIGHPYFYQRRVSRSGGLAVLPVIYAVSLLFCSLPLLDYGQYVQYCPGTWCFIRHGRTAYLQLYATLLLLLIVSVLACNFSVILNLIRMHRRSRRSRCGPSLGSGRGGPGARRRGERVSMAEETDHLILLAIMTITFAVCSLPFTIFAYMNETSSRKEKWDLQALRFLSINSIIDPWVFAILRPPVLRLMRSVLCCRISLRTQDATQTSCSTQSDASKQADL
PERK inh = block of dimerizer-induced PERK translation repression, primary screen, PERK inhibitor project, CHO PERK-DD cells, SEAP luminescence, HTS | CHO PERK-DD fusion, SEAP luminescence translation reporter | Eukaryotic translation initiation factor 2-alpha kinase 3 (Homo sapiens), Q9NZJ5 | inhibition, % at 5.6 µM | hit rate 0.17% among 220,000;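 active = inhibition above the mean inhibition of all tested compounds plus 3 SD, set separately per screening campaign, cut at about 2.9% in these data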;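 also: PERK kinase domain activated by AP20187 dimerizer at 100 nM; 0% = DMSO with dimerizer and 100% = rapamycin at 8.4 µM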
eIF4E-4G inh = eIF4E–eIF4G protein interaction inhibitors, primary screen, biochemical, uHTS, TR-FRET, eIF4GI fragment; Eukaryotic translation initiation factor 4E (Mus musculus) + Eukaryotic translation …; TR-FRET eIF4E-eIF4GI(517-606) binding, 2 h; inhibition, % at 21.7 µM; hit rate 0.37% among 220,000;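 active = inhibition above about 30%, limit read from the data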;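 also: 0% = full FRET control wells and 100% = background wells lacking eIF4GI fragment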
EP2 antag = human EP2 receptor antagonists, primary screen, TR-FRET cAMP, C6 glioma cells | C6 glioma cells expressing human EP2; cells stimulated with saturating PGE2 | inhibition, % at 25 µM | Prostaglandin E2 receptor EP2 subtype (Homo sapiens), P43116 | hit rate 0.52% among 260,000;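 active = percent inhibition above 40 after rounding to a whole number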;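 also: rat C6 glioma host cells with rolipram phosphodiesterase inhibitor present; the protocol text gives 20 µM as final concentration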
Active calls of the source: *; / = no result given; ! = a repeat was not active; [ ] = another dose, or the depositor's remark. The list is not random: actives were taken first. Their share in the collection is about 1.8%.

SMILES	EP2 mod	PERK inh	eIF4E-4G inh	EP2 antag
O=C(O)c1ccn2c(C(=O)c3ccc(Cl)cc3)c(-c3ccccc3)cc2c1	77*	0	-2	7
CCCc1nc(N2CCOCC2)c(C#N)c2c1CCCC2	42	-1	5	11
CCOc1cc(-c2nn3cnnc3s2)cc(OCC)c1OCC	61*	0	5	7
CCc1c(C)sc2nc(C)nc(SCC(=O)Nc3ccccc3OC)c12	66*	/	/	9
CC1(C)Cc2c(c(N3CCCC3)nc3sc4c(N5CCOCC5)ncnc4c23)CO1	73*	/	/	4
COc1ccc2c3c([nH]c2c1)C1CC2C(CC(O)C(OC)C2CO)CN1CC3 (centres undefined)	-6	4.1*	-3	14
CCN(CC)C(=O)c1sc2nc(N3CCOCC3)c3c(c2c1N)CCCC3	32	-2	2	16
COc1ccc(OC)c(S(=O)(=O)N2CCC(C(=O)Nc3ccc(C)cc3)CC2)c1	-95	/	/	6
COc1cccc(C(=O)COc2ccccc2-c2ccccc2)c1	61*	0	0	8
NS(=O)(=O)c1ccc(N=Nc2c(O)c(C(=O)O)cc3ccccc23)cc1	-24	0	-6	50*!
COc1ccc(OCCCC(=O)Nc2cccc(C(C)=O)c2)cc1	-6	1	-2	51*
Cc1ccc(NC(=O)CSc2nc3c(c(=O)n(C)c(=O)n3C)n2C)c(C)c1	-13	/	/	2
Cc1ccc(C(=O)Nc2sc3c(c2C(=O)NC2CCS(=O)(=O)C2)CCCC3)cc1 (centres undefined)	4	/	/	14
O=S(=O)(c1ccc(-c2nnc(SCc3nnc(-c4ccccc4)o3)o2)cc1)N1CCCC1	25	1	-7	2
CC(=O)O[C@@H]1CC2C(C)(C)[C@H](O)CC[C@]2(C)C2CC[C@@]3(C)[C@H](c4ccoc4)OC(=O)C4OC43[C@@]21C (some centres undefined)	21	/	/	11
Cn1c(SCC(N)=O)nc2sc3c(c2c1=O)CCCC3	-61	/	/	8
Cc1ccc(NC(=O)c2noc3c2CCc2ccccc2-3)cc1	-19	-1	8	9
COc1cc(O)c2c(O)c3c(c4c2c1[C@]1(C4)C(C)=CCCC1(C)C)[C@H](O)[C@@]1(O)CC(=O)C(C(N)=O)=C(O)[C@]1(O)C3=O	28	/	/	51*
CCOc1cc(S(=O)(=O)n2cnc(C)c2)ccc1Cl	-11	0	-5	9
CCOC(=O)Cn1nnnc1CN(Cc1cc2cc(C)cc(C)c2[nH]c1=O)CC1CCCO1 (centres undefined)	11	/	/	13
CCCC(c1nnnn1C(C)(C)C)N(Cc1ccccc1OC)Cc1cc2cc(C)ccc2[nH]c1=O (centres undefined)	72*	/	/	10
COc1cc(Cn2c(-c3ccc(O)c(OC)c3)nc3ccccc32)ccc1O	55	-1	1	5
N#CCCSc1nc(N2CCOCC2)c2c(c1C#N)CCCC2	27	-2	7	8
O=C(/C=C/c1ccco1)c1ccccc1O	-38	0	82*	5
CCn1cc(C=C2C(=O)c3ccccc3C2=O)c2ccccc21	-284	1	-230	42*
SMILES	EP2 mod	PERK inh	eIF4E-4G inh	EP2 antag
COCCNC(=O)C(OC(=O)C1=Cc2ccccc2OC1)c1ccccc1 (centres undefined)	3	/	/	17
O=C(c1cccc(N2CCCCS2(=O)=O)c1)N1CCCC1c1nc2ccccc2[nH]1 (centres undefined)	-6	/	/	/
Cc1cc2cc(CN(C(=S)NCc3ccco3)C3CCCC3)c(=O)[nH]c2cc1C	28	/	/	10
O=c1c([N+](=O)[O-])cc(C(F)(F)F)cn1Cc1c(Cl)cccc1Cl	19	3.3*	2	/
CN(C)CC(c1ccccc1)c1ccccc1	51	4.3*	1	5
CC(C)(C)OC(=O)N1CCC[C@H](C(=O)c2ccc3c(c2)OCO3)C1	16	/	/	6
CC1Cc2ccccc2N1C(=O)CSc1nc(-c2cccs2)cc(C(F)(F)F)n1 (centres undefined)	12	/	/	15
Cn1cnc([N+](=O)[O-])c1[Se]c1nc(N)nc2c1ncn2[C@H]1O[C@@H](CO)[C@H](O)[C@H]1O	1	/	/	42*
COc1ccccc1OCCCCCc1c(C)n[nH]c1C	20	0	-2	7
Cc1ccc(N2C(=O)C(F)(F)C2c2ccccc2)cc1 (centres undefined)	45	0	2	14
CCN1C(=O)C(C(=O)O)C(=O)c2ccccc21 (centres undefined)	10	/	/	9
O=c1c(O)cccc2cc(O)c(O)c(O)c12	-3	0	61*	7
CCn1c2ccccc2c2nc3cc(S(=O)(=O)N4CCOCC4)ccc3nc21	7	-1	48*	/
CN1C=CC=C/C1=C1/N=C(c2ccccc2)OC1=O	-9	0	6	0
O=C1CCCN1c1ccc(CNC2(c3ccc(Cl)cc3)CC2)cc1	-4	/	/	5
COc1ccc(-n2c(COc3ccc4ccccc4c3)nnc2SCC(=O)NCc2ccco2)cc1	-6	-1	-18	10
CC(=O)c1ccc(N2CCN(C(C)=O)C(C)C2)c(F)c1 (centres undefined)	-6	/	/	21
COc1cccc(Nc2nc(NCC3CCCO3)c3ccccc3n2)c1 (centres undefined)	-54	-1	11	53*
Cc1ccc(-c2oc3ncnc(N)c3c2-c2ccc(C)cc2)cc1	61*	-1	-10	5
CCOC(=O)C1=C(C)N(c2ccc(OC)cc2)C(=O)/C1=C\c1ccc(O)c(OCC)c1	31	-2	-4	41*
COc1cc(CNc2ccc(N3CCCC3)cc2)ccc1OCc1ccccc1F	-2	0	32*[fluorescence artefact?]	2
O=C(C1CC1)N1CCC(Cn2nc(-c3ccccc3)ccc2=O)CC1	-18	/	/	/
COc1ccc(/C=C/C(=O)N[C@H](C(=O)O)C(C)C)cc1	26	0	-1	2
CCC(C)Sc1nc2c(c(=O)n(C)c(=O)n2C)n1Cc1ccc(Cl)cc1 (centres undefined)	70*	/	/	7
CC(C)Cc1cc(C(=O)N2CCC(n3nnc4cccnc43)CC2)c2ccccc2n1	-21	/	/	/
SMILES	EP2 mod	PERK inh	eIF4E-4G inh	EP2 antag
CCc1ccc2[nH]c(=O)c(C(c3nnnn3Cc3ccc(OC)cc3)N(C)C3CCCCC3)cc2c1 (centres undefined)	1	/	/	14
Cn1cc(Cl)c(-c2n[nH]c(=S)n2-c2ccccc2)n1	42	3.3*	2	13
Cc1ccc(NC(=O)c2cccs2)cc1NC(=O)c1cc2c(C)nn(-c3ccccc3)c2s1	70*	/	/	13
Cc1ccc(C2(C(F)(F)F)NC(=O)N3CCN=C3S2)cc1 (centres undefined)	9	2.9*	-1	0
CCOC(=O)c1sc2nc3c(SCCC(=O)O)cc(C(=O)c4cc(OC)ccc4O)cn3c(=O)c2c1C	19	1	57*	2
Cc1cccc(Cl)c1NC[C@H](O)CN1CCN(C)CC1	13	/	/	47*
Cc1ccc(S(=O)(=O)CCC(=O)NCc2ccccc2Cl)cc1	-4	1	60*	9
COc1ccc(OC)c(CN(Cc2coc3ccc(C)cc3c2=O)CC2CCCO2)c1 (centres undefined)	10	/	/	5
CSc1ncc(CN(Cc2ccc(F)cc2)CC2CCCO2)cn1 (centres undefined)	20	/	/	4
O=C(O)c1cccc(N2C(=O)c3ccc4c5c(ccc(c35)C2=O)C(=O)N(c2cccc(C(=O)O)c2)C4=O)c1	28	1	-4	2
